# Measured values as given in PubChem BioAssay (NCATS).
# Inconclusive results are not listed. This is one part of the list. The source made the active and inactive calls. Unless noted, calls follow the shape of the dose curve; as a rule, active = well fitted curve in the direction sought with a large enough effect; inconclusive = small, poorly fitted or top-dose-only effect, or another doubt; inactive = no such curve, though single readings can be large; an effect the other way counts as inactive or inconclusive.
# What was measured:
# [1] = biological target: Cytochrome P450 3A4 (Homo sapiens) (UniProt P08684); experiment: qHTS Assay for Inhibitors and Substrates of Cytochrome P450 3A4 (AID 884); also: nearly all actives have a fitted effect of over 50% in size; also: potency is read from the fitted curve at half-maximal effect; as to activity change, negative = inhibition: % is scaled to controls: 0 for no effect and ±100 for the full control effect
# Chain of Cytochrome P450 3A4 (Homo sapiens) (P08684 whole entry, looked up): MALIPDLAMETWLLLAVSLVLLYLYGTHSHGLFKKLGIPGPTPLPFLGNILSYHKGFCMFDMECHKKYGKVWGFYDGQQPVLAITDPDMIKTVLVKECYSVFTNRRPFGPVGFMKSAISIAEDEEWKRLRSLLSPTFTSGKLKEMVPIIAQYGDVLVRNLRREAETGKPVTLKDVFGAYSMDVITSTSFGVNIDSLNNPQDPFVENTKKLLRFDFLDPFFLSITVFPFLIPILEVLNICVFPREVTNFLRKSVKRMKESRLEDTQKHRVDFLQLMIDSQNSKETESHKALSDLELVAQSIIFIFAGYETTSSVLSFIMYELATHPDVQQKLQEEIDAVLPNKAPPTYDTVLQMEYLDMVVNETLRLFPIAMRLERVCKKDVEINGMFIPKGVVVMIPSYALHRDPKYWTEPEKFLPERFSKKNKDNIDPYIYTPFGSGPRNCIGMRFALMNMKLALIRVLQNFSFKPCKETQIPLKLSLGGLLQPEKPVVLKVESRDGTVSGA
# Outline: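 20 nM human CYP3A4 with 25 uM Luciferin-PPXE (at KM) in 200 mM KPO4, preincubated 10 min with compound; NADPH regeneration started a 60 min RT reaction. Luciferin detected by luminescence, normalized to 57 uM ketoconazole as full inhibition.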
# [2] = qHTS Assay for Lipid Storage Modulators (AID 1519; calls by dose curve; as to activity change, negative = inhibition: % is scaled to controls: 0 for no effect and ±100 for the full control effect); conditions: Drosophila S3 cells, BODIPY lipid droplet/cell ratio, laser cytometry, cells loaded with oleic acid; for activity change, negative = inhibition: at 57.5 µM (top of the series)
# Outline: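 Cells seeded at 5,000 per well were treated with compounds over a concentration series and loaded with oleic acid (400 uM, as added). Lipid droplet fluorescence (488 nm excitation, 500-530 nm channel) was read by laser-scanning cytometry and normalized to 20 uM Triacsin C.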
# [3] = biological target: DNA dC->dU-editing enzyme APOBEC-3G (Homo sapiens) (UniProt Q9HC16); experiment: qHTS for inhibitors of Vif-A3G interactions: Validation (AID 588379); also: 0% is about no effect
# Chain of DNA dC->dU-editing enzyme APOBEC-3G (Homo sapiens) (Q9HC16 whole entry, looked up): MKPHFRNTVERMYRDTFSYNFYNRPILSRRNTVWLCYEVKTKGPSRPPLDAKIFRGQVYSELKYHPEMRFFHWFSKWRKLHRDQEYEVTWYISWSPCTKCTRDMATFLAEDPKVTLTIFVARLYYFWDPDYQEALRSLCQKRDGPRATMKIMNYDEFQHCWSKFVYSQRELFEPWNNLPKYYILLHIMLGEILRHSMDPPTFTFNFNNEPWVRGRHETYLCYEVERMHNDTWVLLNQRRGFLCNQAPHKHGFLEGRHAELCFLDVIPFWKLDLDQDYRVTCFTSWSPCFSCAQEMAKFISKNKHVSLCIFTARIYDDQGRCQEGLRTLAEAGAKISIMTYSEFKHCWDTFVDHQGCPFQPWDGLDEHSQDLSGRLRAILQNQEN
# Outline: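 HeLa cells stably expressing Vif and A3G-eYFP, 700 cells/well, incubated overnight at 37 deg C, then exposed to compound overnight at 37 deg C. Inhibition of Vif-mediated degradation read as increased yellow fluorescence (Ex 488/Em 500-530) by laser-scanning cytometry.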
# [4] = biological target: Cytochrome P450 3A4 (Homo sapiens) (UniProt P08684); experiment: qHTS Assay for Activators of Cytochrome P450 3A4 (AID 885); also: nearly all actives have a fitted effect of over 65% in size
# Outline: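 Steps: enzyme/substrate mix dispensed; compound added, 10 min RT; NADPH regeneration solution added, 60 min RT; luciferin detection buffer stops reaction; 20 min later luminescence measured.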
# [5] = Confirmation and Secondary Assay for Modulators of Hemoglobin Beta Chain Splicing at IVS2 654 locus (AID 910); also: % of control where 0% means no effect
# Outline: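 HeLa cells stably carrying EGFP interrupted by mutant beta-globin IVS2-654 intron (CMV-driven) were treated with compound for 2 days at 37C; corrected splicing was scored as total peak GFP intensity per well (488 nm excitation, 500-520 nm emission).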
# [6] = Confirmation and Secondary Assay for Modulators of Hemoglobin Beta Chain Splicing at IVS2 705 locus (AID 930);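 also: HeLa cells stably expressing the EGFP-705 splicing reporter; GFP fluorescence per well restored by corrected splicing of the IVS2-705 intron in EGFP; % of control where 0% means no effect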
# Outline: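 Read-out: total peak GFP fluorescence per well (488 nm excitation, 500-520 nm emission) by laser-scanning cytometry. Cells: HeLa EGFP-705 splicing reporter, 2 days compound exposure in Optimem/2% FCS.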
# [7] = biological target: ATPase family AAA domain-containing protein 5 (Homo sapiens) (UniProt Q96QE3); experiment: HTS assay for small molecules that inhibit ELG1-dependent DNA repair in human embryonic kidney (HEK293T) cells expressing luciferase-tagged ELG1: Hit Confirmation (AID 624248); conditions: HEK293T ELG1-luciferase levels, luminescence; cells co-treated with 5-fluorouridine; also: potency is read from the fitted curve at half-maximal effect; nearly all actives have a fitted effect of over 55% in size
# Chain of ATPase family AAA domain-containing protein 5 (Homo sapiens) (Q96QE3 whole entry, looked up, the tested form may be a part): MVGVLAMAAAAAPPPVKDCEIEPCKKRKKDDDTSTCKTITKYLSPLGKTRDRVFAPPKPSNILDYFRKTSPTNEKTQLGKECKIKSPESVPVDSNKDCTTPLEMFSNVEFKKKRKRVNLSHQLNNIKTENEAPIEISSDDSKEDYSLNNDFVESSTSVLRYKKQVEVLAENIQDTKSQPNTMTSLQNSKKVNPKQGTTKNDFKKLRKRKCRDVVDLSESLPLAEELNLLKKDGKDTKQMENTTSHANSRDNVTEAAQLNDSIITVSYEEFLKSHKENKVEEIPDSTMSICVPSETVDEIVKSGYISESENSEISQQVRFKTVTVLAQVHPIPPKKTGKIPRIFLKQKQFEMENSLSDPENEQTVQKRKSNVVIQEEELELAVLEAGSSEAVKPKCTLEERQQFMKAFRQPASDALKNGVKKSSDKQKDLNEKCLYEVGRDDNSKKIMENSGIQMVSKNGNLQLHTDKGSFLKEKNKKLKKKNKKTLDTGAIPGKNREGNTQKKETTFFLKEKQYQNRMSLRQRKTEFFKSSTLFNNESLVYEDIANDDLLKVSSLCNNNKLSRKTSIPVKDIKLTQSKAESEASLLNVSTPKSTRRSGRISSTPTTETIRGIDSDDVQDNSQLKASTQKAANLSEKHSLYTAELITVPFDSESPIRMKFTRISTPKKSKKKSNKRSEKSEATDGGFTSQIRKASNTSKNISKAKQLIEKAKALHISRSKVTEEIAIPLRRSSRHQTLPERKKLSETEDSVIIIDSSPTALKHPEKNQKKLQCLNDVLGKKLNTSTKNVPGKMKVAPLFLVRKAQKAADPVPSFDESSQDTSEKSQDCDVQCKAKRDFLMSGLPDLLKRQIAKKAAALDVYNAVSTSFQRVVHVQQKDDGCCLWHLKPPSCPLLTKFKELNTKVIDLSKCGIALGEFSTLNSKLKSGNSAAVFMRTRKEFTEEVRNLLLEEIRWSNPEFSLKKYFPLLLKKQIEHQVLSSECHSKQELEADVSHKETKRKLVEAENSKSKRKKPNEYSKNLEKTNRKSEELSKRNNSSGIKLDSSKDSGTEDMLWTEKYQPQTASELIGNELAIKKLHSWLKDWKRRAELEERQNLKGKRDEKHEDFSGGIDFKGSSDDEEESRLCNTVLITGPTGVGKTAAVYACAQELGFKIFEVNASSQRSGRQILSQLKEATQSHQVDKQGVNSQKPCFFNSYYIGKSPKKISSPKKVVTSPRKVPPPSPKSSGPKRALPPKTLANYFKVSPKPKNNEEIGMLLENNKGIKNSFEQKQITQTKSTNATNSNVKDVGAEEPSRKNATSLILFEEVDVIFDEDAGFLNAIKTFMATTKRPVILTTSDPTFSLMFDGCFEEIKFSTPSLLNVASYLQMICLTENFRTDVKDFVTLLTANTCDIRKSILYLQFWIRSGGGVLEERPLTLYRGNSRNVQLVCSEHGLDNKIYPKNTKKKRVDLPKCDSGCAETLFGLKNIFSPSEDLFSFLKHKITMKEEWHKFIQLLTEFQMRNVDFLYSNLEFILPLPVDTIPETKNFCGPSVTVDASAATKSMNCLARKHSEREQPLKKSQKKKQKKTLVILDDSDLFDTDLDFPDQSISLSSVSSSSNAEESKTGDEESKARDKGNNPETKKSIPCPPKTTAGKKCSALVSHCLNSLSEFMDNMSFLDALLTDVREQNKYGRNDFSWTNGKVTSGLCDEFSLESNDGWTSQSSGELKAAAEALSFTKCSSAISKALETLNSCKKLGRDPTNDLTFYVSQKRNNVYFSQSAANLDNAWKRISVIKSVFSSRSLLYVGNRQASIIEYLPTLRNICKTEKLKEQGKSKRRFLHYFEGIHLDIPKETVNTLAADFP
# Outline: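 Cells (2,000/well) received 5-Fluorouridine plus pin-transferred compound or DMSO and were incubated 16 hr at 37 °C, 5% CO2. Luciferase activity was read by ONE-Glo luminescence after 30 min at room temperature; inhibitors suppress the signal.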
# [8] = biological target: ATPase family AAA domain-containing protein 5 (Homo sapiens) (UniProt Q96QE3); experiment: qHTS screen for small molecules that inhibit ELG1-dependent DNA repair in human embryonic kidney (HEK293T) cells expressing luciferase-tagged ELG1: Hit Confirmation using MMS Stimulated ELG1 (AID 624249); conditions: HEK293T luciferase-tagged ELG1 level; also: potency is read from the fitted curve at half-maximal effect; nearly all actives have a fitted effect of over 60% in size
# Outline: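 Seed HEK293T ELG1-luc cells (2,000/well). Add compounds at ~5 h, then MMS to 10 µM final. Incubate 16 h. Measure luciferase using Amplight.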
# [9] = qHTS screen for small molecules that inhibit ELG1-dependent DNA repair: Hit Confirmation with 5FU Viability (AID 624250); conditions: cell viability with 5-FU;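 also: potency is read from the fitted curve at half-maximal effect; viability measured 16 h after compound addition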
# Outline: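 HEK293T ELG1-luc; cpd + 5-fluorouridine (10 µM final) added ~5 h post-seeding; 16 h incubation; CellTiter-Glo viability readout.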
# [10] = qHTS screen for small molecules that inhibit ELG1-dependent DNA repair: Hit Confirmation with MMS Viability (AID 624251); conditions: Cell viability with MMS; also: potency is read from the fitted curve at half-maximal effect; nearly all actives have a fitted effect of over 60% in size
# Outline: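 ELG1-luc HEK293T cells were plated, then about 5 h later received compounds by pin transfer plus MMS at 10 µM final. Viability was read by CellTiter-Glo luminescence after 16 h.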
# [11] = biological target: Luciferin 4-monooxygenase (Photinus pyralis) (UniProt P08659); experiment: qHTS screen for small molecules that inhibit ELG1-dependent DNA repair: Hit Confirmation in Biochemical Luciferin Assay (AID 624253); also: % is scaled to controls: 0 for no effect and ±100 for the full control effect
# Outline: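 Counter-screen against purified firefly luciferase: substrate reagent dispensed first, then compound or DMSO by pintool, then luciferase enzyme added. Luminescence read on a CCD-based imager.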
# [12] = measured here: cell count channel max response
# [13] = measured here: lipid channel max response
Compound,Potency [1],"activity change, negative = inhibition [2]","max response [2, 12] [%]","max response [2, 13] [%]",outcome [3],Potency [4],Potency [5],Potency [6],Potency [7],Potency [8],Potency [9],Potency [10],outcome [11]
CNC1C2CN3CCC(O2)C13 (configuration not stated),inactive,3.03% (inactive),7.52,11.5,inactive,–,–,–,–,–,–,–,–
COc1cc2c(cc1OC)[C@]13CCN4CC5=CCOC6CC(=O)N2[C@@H]1[C@@H]6C5C[C@@H]43 (some centres not stated),inactive,-2% (inactive),-11.3,-11.3,inactive,–,–,–,–,–,–,–,–
c1cc2c(cc1C1OC[C@@H]3C(c4ccc5c(c4)OCO5)OCC13)OCO2 (some centres not stated),79.4 nM (active),7.47% (inactive),12.5,26,–,inactive,inactive,–,–,–,–,–,–
COC1CC(OC2CC[C@@]3(C=O)C4CC[C@]5(C)C(C6=CC(=O)OC6)CC[C@@]5(O)C4CC[C@]3(O)C2)OC(C)C1O (some centres not stated),inactive,0.995% (inactive),18.6,20.5,–,–,inactive,inactive,706 nM (active),315 nM (active),706 nM (active),397 nM (active),inactive
